Bioassay records (PubChem)
KCNH2 3.1 block – inhibitors of human KCNH2 3.1 potassium channel isoform; U2OS KCNH2 3.1, thallium flux FluxOr; active compounds read low; activity change, % (tested at about 1.8 µM); 340,000 compounds, 0.95% hits;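 active = maximum activity change below -70%; inconclusive = maximum activity change from -70% to -50%; inactive = maximum activity change above -50%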;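 also: thallium influx rate constant from kinetic fluorescence after stimulation buffer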
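Thallium flux read-out: FluxOr dye with Red40 quencher in HBSS/HEPES, 45 min at RT. Rate constants from kinetic reads were normalized to positive and negative DMSO controls. Cells: U2OS virally expressing the 3.1 isoform.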
KB-V1 MDR tox – KB-V1 MDR subline cytotoxicity | KB-V1 MDR cells viability, CellTiter-Glo, 72 h | Potency, µM (series often up to 46.1 µM), most hits filed as cytotoxic | 400,000 compounds, 3.4% hits; also: nearly all actives have a fitted effect of over 60% in size
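In this primary screen, KB-V1 cells overexpressing P-gp are incubated with library compounds (lowest to highest concentration) for 72 h at 37 degrees C before a luminescent ATP viability read.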
MCF10A rerep – induces DNA re-replication in MCF 10a normal breast cells; MCF 10A DNA re-replication, Hoechst nuclear intensity, 48 h; Potency, µM (titrated, usually from 46.1 µM), hits mostly activators; 350,000 compounds, 2.9% hits; AID 624296; also: nearly all actives have a fitted effect of over 50% in size
KCNH2 WT inh – inhibitors of human wildtype KCNH2 potassium channel; U2OS, BacMam KCNH2, thallium flux FluxOr; active compounds read low; activity change, % at 1.84 µM; 340,000 compounds, 0.37% hits; AID 720551;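 active = maximum activity change below -70%; inconclusive = maximum activity change between -70% and -50%; inactive = maximum activity change above -50%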
Target sequence (Q12809 whole entry, looked up): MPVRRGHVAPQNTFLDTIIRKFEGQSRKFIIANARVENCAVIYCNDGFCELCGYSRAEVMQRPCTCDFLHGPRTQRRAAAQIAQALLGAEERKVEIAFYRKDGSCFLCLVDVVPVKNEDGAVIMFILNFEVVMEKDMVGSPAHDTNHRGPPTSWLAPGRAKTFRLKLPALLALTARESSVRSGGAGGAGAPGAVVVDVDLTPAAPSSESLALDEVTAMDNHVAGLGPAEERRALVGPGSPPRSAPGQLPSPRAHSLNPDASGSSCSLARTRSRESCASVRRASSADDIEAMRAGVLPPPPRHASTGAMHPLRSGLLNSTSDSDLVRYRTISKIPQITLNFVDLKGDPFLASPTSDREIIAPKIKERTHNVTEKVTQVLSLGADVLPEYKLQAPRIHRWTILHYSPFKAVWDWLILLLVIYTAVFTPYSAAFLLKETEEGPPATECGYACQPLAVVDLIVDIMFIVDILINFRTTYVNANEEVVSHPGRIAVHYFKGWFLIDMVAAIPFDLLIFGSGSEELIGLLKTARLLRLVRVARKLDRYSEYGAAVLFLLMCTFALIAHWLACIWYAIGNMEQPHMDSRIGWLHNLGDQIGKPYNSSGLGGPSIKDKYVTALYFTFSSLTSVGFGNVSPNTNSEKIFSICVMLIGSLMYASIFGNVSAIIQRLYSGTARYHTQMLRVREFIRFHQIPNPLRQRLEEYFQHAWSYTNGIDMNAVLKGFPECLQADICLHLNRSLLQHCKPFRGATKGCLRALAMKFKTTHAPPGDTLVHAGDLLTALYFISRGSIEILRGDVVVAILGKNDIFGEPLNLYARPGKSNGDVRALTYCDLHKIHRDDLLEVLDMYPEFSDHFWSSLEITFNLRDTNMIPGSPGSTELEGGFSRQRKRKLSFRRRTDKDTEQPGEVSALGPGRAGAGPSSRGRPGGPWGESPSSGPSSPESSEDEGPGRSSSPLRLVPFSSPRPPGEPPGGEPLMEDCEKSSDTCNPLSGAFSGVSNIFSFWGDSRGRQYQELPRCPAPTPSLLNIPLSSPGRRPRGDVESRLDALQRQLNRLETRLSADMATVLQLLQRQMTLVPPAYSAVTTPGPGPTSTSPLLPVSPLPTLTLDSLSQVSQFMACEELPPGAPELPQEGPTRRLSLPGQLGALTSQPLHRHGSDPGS
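U2OS cells were transduced with wild-type KCNH2 virus (2.03 x 10^8 / mL) for 4 h at room temperature, then cultured overnight at 37 C. Thallium flux was read with FluxOr dye. Rate constants were normalized to DMSO controls.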
KB-3-1 cytotox – KB-3-1 parental cell cytotoxicity. AID 1347075. KB-3-1 viability, CellTiter-Glo ATP luminescence, 72 h. 400,000 compounds, 1.4% hits. Potency, µM (series often up to 46.1 µM), usual class: cytotoxic; also: nearly all actives have a fitted effect of over 60% in size
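Cytotoxicity in the drug-sensitive parental line KB-3-1 was scored as loss of CellTiter-Glo luminescence following 72 h incubation with compound. Values come from curve fitting of normalized concentration-response data.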
SW480 rereplic – inducers of DNA re-replication in SW480 colon cancer cells; SW480 DNA re-replication, Hoechst DNA content imaging, 48 h; Potency, µM (highest dose often 46.1 µM), hits mostly activators; 340,000 compounds, 1.8% hits; also: nearly all actives have a fitted effect of over 55% in size
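Cells (250 per well) received 23 nL compound or DMSO by pin tool and were kept 48 hr at 37 C, 5% CO2. Nuclei were then stained with Hoechst for 40 min and scanned for DNA content.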
Of the large screens only hits and unclear results are named; the others gave an inactive call. The list is not random: actives were taken first. Their share in the collection is about 7.6%. Unless noted, calls follow the shape of the dose curve; as a rule, active = well fitted curve in the direction sought with a large enough effect; inconclusive = small, poorly fitted or top-dose-only effect, or another doubt; inactive = no such curve, though single readings can be large; an effect the other way counts as inactive or inconclusive.

CCOC(=O)/C=C(C)/C=C/C=C(C)/C=C/c1c(C)cc(OC)c(C)c1C	MCF10A rerep 27µM (no result: KCNH2 3.1 block, KB-V1 MDR tox, KCNH2 WT inh, KB-3-1 cytotox)
CCc1ccc2[nH]c(=O)c(C3C(C#N)=C(N)Oc4c3ccc3cccnc43)cc2c1 (configuration not stated)	KB-V1 MDR tox 2.3µM, MCF10A rerep inconclusive, KB-3-1 cytotox inconclusive, SW480 rereplic inconclusive
Cc1ccc(N2N=C(c3ccc(F)cc3)CC2c2ccco2)cc1 (configuration not stated)	MCF10A rerep 5.8µM, SW480 rereplic inconclusive
Cc1ccc(NC(=O)c2ccc(S(=O)(=O)N3CCC(C)CC3)cc2)nc1	KB-V1 MDR tox inconclusive, KB-3-1 cytotox 26µM
COc1ccccc1Oc1ccc(S(=O)(=O)N2CCOCC2)cc1S(=O)(=O)N1CCOCC1	none
CC(C)NC(=O)c1cc(C2CCCCN2C(=O)c2ccccc2)on1 (configuration not stated)	none (no result: KCNH2 3.1 block, MCF10A rerep, KCNH2 WT inh, SW480 rereplic)
COc1ccc(CCNC(=O)CSc2ccc3ccccc3c2)cc1OC	KB-V1 MDR tox 23.1µM
CCc1ccc(NC(=O)CCNS(=O)(=O)c2ccc3c(c2)CCCC(=O)N3)cc1	none (no result: KCNH2 3.1 block, MCF10A rerep, KCNH2 WT inh, SW480 rereplic)
CCOCCn1ccc2c(OCC(=O)Nc3ccc(C(N)=O)cc3)cccc2c1=O	none (no result: KCNH2 3.1 block, MCF10A rerep, KCNH2 WT inh, SW480 rereplic)
Cc1ccc(C)c(OCCC(=O)OCC(=O)NCCNC(=O)COC(=O)CCOc2cc(C)ccc2C)c1	none
CCOc1ccccc1C1CC(=O)Nc2cc(OC)c(OC)c(OC)c21 (configuration not stated)	KB-V1 MDR tox inconclusive
COCOc1ccc(/C=C/C(=O)c2c(O)cc(OCOC)cc2OCOC)cc1	MCF10A rerep inconclusive
COc1ccc(F)cc1CSc1nnnn1-c1ccc(O)cc1	KB-V1 MDR tox 16.4µM
CC(=O)c1ccc(C(=O)Nc2ccc(N3CCOCC3)cc2)cc1	none
Fc1ccc(C[n+]2csc3ccccc32)cc1	MCF10A rerep inconclusive
Cc1cccc(NC(=O)CN2CCN(CC(=O)Nc3cccc(C)c3)CC2)c1	KB-V1 MDR tox inconclusive, MCF10A rerep 20.6µM
COc1ccc(C2C(C(=O)Nc3cc(OC)c(OC)c(OC)c3)c3ccccc3C(=O)N2C)cc1 (configuration not stated)	KB-V1 MDR tox inconclusive, MCF10A rerep inconclusive, KB-3-1 cytotox inconclusive, SW480 rereplic 6.5µM
O=C1NC(=Nc2ccccc2)SC1(CO)CO	none
O=C(Cc1ccc(Cl)cc1)Nc1ccc(CN2CCCCC2)cc1	KCNH2 3.1 block -70.1, MCF10A rerep inconclusive
COc1ccc(CN(C)Cc2nc(Cc3cccc(F)c3)no2)c2cccnc12	KB-V1 MDR tox 1.84µM, MCF10A rerep inconclusive, KB-3-1 cytotox inconclusive
CCCCn1c(N)c(N(CCC(C)C)C(=O)CSc2nncn2-c2ccccc2)c(=O)[nH]c1=O	none
COc1cc(NC(=S)NC(=O)C(C)C)ccc1NC(=O)c1cc2ccccc2o1	MCF10A rerep 8.2µM, SW480 rereplic inconclusive
CCOC(=O)c1c(C)oc2c1c(C(c1ccccc1)N1CCOCC1)c(O)c1ccccc12 (configuration not stated)	KB-V1 MDR tox 18.4µM, MCF10A rerep 4.11µM, SW480 rereplic inconclusive
COc1cccc(-c2ccc(C#N)c(OC(=O)c3ccc(Cl)cc3)n2)c1	none
C/C(=N\Nc1cc(-c2ccccc2)nc(-c2ccccc2)n1)c1ccc(O)c(C)c1	KB-V1 MDR tox inconclusive, MCF10A rerep 7.3µM, SW480 rereplic inconclusive
CCOc1ccc(OC(=O)c2cn(-c3cccc(OC)c3)c(=O)c3ccccc23)cc1	none (no result: KCNH2 3.1 block, MCF10A rerep, KCNH2 WT inh, SW480 rereplic)
COc1cc2c3nnc(-c4ccccc4)c-3cn(Cc3ccc(F)cc3)c2cc1OC	MCF10A rerep inconclusive, SW480 rereplic 18.4µM
Cc1ccsc1C(=O)OCC(=O)NCc1cccs1	none (no result: MCF10A rerep, SW480 rereplic)
